This is an account of results in PubChem BioAssay (NCATS).

For assay [1], the target named is N-terminal Xaa-Pro-Lys N-methyltransferase 1 (Homo sapiens) (UniProt Q9BV86). Put plainly: qHTS Assay for Inhibitors of N-terminal methyltransferase 1 (NTMT1): LOPAC validation of the NTMT1 SAHH-coupled ThioGlo3 Assay (AID 1347143).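 Further: SAH from peptide methylation measured as thiol fluorescence via SAHH coupling and ThioGlo3; nearly all actives have a fitted effect of over 70% in size.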 Further: potency means the concentration at half of the fitted maximal effect. Conditions: recombinant NTMT1, SAHH-coupled ThioGlo3 fluorescence; series mostly up to 114 µM. An outline of the steps:
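Inhibition of NTMT1 methylation of peptide SPKRIA is followed by converting SAH with SAHH and labelling the released thiol with ThioGlo3. Plates are read at 340/450nm before and 30 min after reagent addition, both at room temperature.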
On the technique in general: Quantitative high-throughput screening tests each substance at several concentrations.

The test system of assay [2] is Zika virus NS2B-NS3 protease (unlinked). The assay can be described thus: Optimization of GU AMC qHTS for Zika virus inhibitors: Unlinked NS2B-NS3 protease assay (AID 1347151). Further: nearly all actives have a fitted effect of over 80% in size. Further: potency means the concentration at half of the fitted maximal effect. Conditions: recombinant ZIKV NS2B-NS3 protease, fluorogenic AMC substrate; series mostly up to 52.5 µM. The essentials:
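Unlinked protease (25 nM final); buffer 10 mM Tris-HCl pH 8.0 + 0.01% Tween 20; AMC substrate; 15 min RT, dark; Δfluorescence normalized to no-inhibitor/no-enzyme controls; 4-parameter Hill fit.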

Assay [3] concerns Zika virus NS2B-NS3 protease (unlinked complex). Put plainly: Confirmatory screen GU AMC qHTS for Zika virus inhibitors (AID 1347153). Further: nearly all actives have a fitted effect of over 70% in size. Conditions: Recombinant NS2B-NS3 protease, AMC substrate fluorescence; series mostly up to 57.1 µM. The essentials: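 Unlinked enzyme 25 nM, Tris pH 8.0/0.01% Tween 20; cpd 15 min RT, dark; + AMC substrate 10 µM (Km 18.3 µM); 340/450 nm read at t0 and 15 min; % inhibition → 4-param fit.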

Assay [4] concerns Zika virus NS2B-NS3 protease. Put plainly: Primary screen GU AMC qHTS for Zika virus inhibitors (AID 1347154). Further: nearly all actives have a fitted effect of over 70% in size. The settings on record: Zika NS2B-NS3 unlinked protease, AMC fluorogenic substrate; series mostly up to 54.1 µM. The essentials: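 Fluorogenic AMC-substrate cleavage by noncovalent NS2B-NS3 protease complex (25 nM, pH 8.0 Tris buffer with Tween 20) followed for 15 minutes at room temperature (~20% conversion). Percent inhibition from ex340/em450 signal change, fitted by 4-parameter Hill equation.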

Assay [5] has as its target Lysine-specific demethylase 5B (Homo sapiens) (UniProt Q9UGL1). The assay can be described thus: Optimization screen for KDM5B Histone Demethylases FDH coupled qHTS against the LOPAC library (AID 1347166). The settings on record: KDM5B demethylation, FDH-coupled NADH fluorescence (FDH is formaldehyde dehydrogenase); series mostly up to 57.5 µM. An outline of the steps:
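KDM5BDeltaAP (200nM final) preincubated 10 min with compound, then 12.5uM H3K4Me3, 25uM a-ketoglutarate, ascorbate, Fe(II), NAD+ and FDH added; 50mM HEPES pH 7.5, 0.01% Tween-20. NADH fluorescence (340/450 nm) change over 30 min, room temperature.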

Assay [6] can be described thus: Vero cells viability qHTS for Zika virus inhibitors (AID 1347167). Conditions: cytotoxicity counter-screen (Zika); series mostly up to 45.9 µM. An outline of the steps: (§1)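 Compounds were tested in concentration series on cells grown in DMEM containing 4% FBS. After 24 to 48 hours, cellular ATP was measured by luminescence with CellTiter Glo.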
Assay [7] can be described thus: HepG2 cells viability qHTS for Zika virus inhibitors (AID 1347168). The settings on record: Zika counter-screen; series mostly up to 45.9 µM. An outline of the steps: as §1
Assay [8] in a line: Tertiary RLuc qRT-PCR qHTS assay for Zika virus inhibitors (AID 1347169). Further: potency means the concentration at half of the fitted maximal effect; nearly all actives have a fitted effect of over 55% in size. Conditions: infected Vero cells, reporter luminescence, 48-72 h; series mostly up to 45.9 µM. An outline of the steps:
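Vero, 1,000 cells/well, o/n 37 C; cpd pinned in DMSO; ZIKV-RLuc Cambodian, MOI 1-2, 48-72 h 37 C; live-cell RLuc substrate, lum read at 1-1.5 h.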

Assay [9] can be described thus: Confirmatory screen NINDS Rhodamine qHTS for Zika virus inhibitors (AID 1347161). Further: potency means the concentration at half of the fitted maximal effect; nearly all actives have a fitted effect of over 60% in size. Conditions: purified enzyme assay, Rhodamine110 substrate fluorescence, 15 min; series mostly up to 114 µM. The essentials:
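In 10 mM Tris-HCl pH 8.0 containing 0.01% Tween 20, linked NS2B-NS3 protease (25 nM final) is exposed to test compounds for 15 min. Cleavage of 1.5 microM Rhodamine110 substrate is tracked by fluorescence over 15 min.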

The subject of assay [10] is Zika virus NS2B-NS3 protease (linked). The assay can be described thus: 384 well plate NINDS AMC confirmatory qHTS for Zika virus inhibitors (AID 1347163). Further: potency means the concentration at half of the fitted maximal effect; nearly all actives have a fitted effect of over 50% in size. The settings on record: Recombinant NS2B-NS3 protease, Ac-VKTGKR-AMC fluorescence. An outline of the steps: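 Linked protease 5/30/60 nM final; cpds up to 1 mM final, ~15 min preinc. Substrate Ac-VKTGKR-AMC 30 microM final. RT, dark, 25 min; FI ex 355/em 460; normalized to no-enzyme/no-inhibitor ctrls.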

Assay [11] relates to Zika virus NS2B-NS3 protease (linked construct). Put plainly: 384 well plate NINDS Rhodamine confirmatory qHTS for Zika virus inhibitors (AID 1347164). Further: potency means the concentration at half of the fitted maximal effect; nearly all actives have a fitted effect of over 65% in size. The settings on record: rhodamine-110 peptide substrate fluorescence; series mostly up to 100 µM. An outline of the steps: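 Enzyme (final 5/30/60 nM) + cpd (DMSO), ~15 min; add Ac-LKRR-Rd 10 microM final; 25 min RT, dark; FI ex 485/em 538; normalized to no-enzyme, no-inhibitor ctrls; aprotinin intraplate ctrl.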

Results filed as inconclusive are left out. The source made the active and inactive calls. The call rests on the fitted dose curve; in most records, active means well fitted curve in the direction sought with a large enough effect; inconclusive means small, poorly fitted or top-dose-only effect, or another doubt; inactive means no such curve, though single readings can be large; an effect the other way counts as inactive or inconclusive.

Chain of N-terminal Xaa-Pro-Lys N-methyltransferase 1 (Homo sapiens) (Q9BV86 whole entry, looked up): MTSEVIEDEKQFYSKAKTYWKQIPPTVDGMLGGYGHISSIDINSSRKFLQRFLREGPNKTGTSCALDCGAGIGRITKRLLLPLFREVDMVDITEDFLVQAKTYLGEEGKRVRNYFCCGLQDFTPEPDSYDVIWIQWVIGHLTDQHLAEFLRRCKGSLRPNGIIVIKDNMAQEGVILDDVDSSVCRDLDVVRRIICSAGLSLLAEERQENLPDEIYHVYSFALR
Chain of Lysine-specific demethylase 5B (Homo sapiens) (Q9UGL1 whole entry, looked up): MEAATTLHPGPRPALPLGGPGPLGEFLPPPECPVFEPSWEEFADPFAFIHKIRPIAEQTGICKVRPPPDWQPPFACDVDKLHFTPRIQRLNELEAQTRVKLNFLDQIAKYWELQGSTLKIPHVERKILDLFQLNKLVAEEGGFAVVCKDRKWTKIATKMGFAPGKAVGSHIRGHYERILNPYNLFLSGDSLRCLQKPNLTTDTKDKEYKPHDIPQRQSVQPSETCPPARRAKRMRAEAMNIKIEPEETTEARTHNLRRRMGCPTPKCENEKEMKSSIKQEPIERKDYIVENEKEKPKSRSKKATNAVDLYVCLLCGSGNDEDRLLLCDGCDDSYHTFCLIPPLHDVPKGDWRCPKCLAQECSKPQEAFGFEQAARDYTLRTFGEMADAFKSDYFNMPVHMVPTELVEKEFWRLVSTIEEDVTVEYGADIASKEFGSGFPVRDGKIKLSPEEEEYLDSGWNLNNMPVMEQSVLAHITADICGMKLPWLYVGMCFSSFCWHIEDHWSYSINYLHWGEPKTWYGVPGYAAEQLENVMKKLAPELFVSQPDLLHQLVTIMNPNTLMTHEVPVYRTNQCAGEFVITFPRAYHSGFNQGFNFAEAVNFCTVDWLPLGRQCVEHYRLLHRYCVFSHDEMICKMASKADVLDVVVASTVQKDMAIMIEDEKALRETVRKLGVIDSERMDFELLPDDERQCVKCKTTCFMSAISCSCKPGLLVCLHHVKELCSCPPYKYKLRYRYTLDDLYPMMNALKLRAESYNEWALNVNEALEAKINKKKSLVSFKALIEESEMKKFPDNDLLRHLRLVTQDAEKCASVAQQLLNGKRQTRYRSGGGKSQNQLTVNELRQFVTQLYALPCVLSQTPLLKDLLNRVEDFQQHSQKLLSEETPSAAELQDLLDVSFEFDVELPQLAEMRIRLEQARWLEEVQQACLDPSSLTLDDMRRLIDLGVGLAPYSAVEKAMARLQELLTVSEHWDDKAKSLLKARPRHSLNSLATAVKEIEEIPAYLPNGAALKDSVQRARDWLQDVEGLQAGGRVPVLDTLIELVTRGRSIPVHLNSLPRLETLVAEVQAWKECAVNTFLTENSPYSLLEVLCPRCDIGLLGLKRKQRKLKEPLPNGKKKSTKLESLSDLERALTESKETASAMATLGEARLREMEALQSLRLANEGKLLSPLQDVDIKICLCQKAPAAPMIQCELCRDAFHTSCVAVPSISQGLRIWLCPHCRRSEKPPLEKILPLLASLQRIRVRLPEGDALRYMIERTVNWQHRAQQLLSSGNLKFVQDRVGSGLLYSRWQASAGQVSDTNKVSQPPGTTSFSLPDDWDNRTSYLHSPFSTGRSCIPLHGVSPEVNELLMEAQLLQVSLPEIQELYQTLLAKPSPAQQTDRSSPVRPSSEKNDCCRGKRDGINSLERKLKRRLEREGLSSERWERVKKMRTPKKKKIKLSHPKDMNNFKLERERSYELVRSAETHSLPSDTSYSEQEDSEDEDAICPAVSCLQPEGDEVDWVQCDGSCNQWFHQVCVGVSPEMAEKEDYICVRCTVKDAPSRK

For `Nc1ccn([C@H]2O[C@H](CO)[C@@H](O)C2(F)F)c(=O)n1`, the Potency entry in [1] and in [2] was “inactive” each time.
On to `Cc1cn([C@H]2CC(N=[N+]=[N-])[C@@H](CO)O2)c(=O)[nH]c1=O` (some centres undefined), for which the Potency entry in assay [1] and in assay [2] was “inactive” throughout.
Take `O=C(CCSCc1ccco1)NNC(=O)N1Cc2ccccc2Oc2ccc(Cl)cc21`: the Potency result in [1] and in [2] was “inactive” throughout.
Consider `Nc1nc2ccc(Cl)cc2n2c(-c3ccccc3)nnc12`, for which the Potency entry in [1] and in assay [2] was “inactive” in each case.
Take `CCCCCCCCCCCCCCCCCCN(CCCCCCCCCCCCCCCCCC)CCCN(CCO)CCO`: the Potency result in assay [1] and in assay [2] was “inactive” throughout.
Turning to `CCOC(=O)C1=C(C)NC(C)=C(C(=O)OCC)C1c1c(F)c(F)c(F)c(F)c1F`, the results for the Potency in assay [1] and in [2] were 79.4 µM (active) and 23.8 µM (active), respectively.
Regarding `O=C1NC(O)=NC1(c1ccccc1)c1ccccc1`, the Potency result in assay [1] and in [2] was “inactive” each time.
Regarding `NCCSSCCN`, the Potency result in assay [1] and in [2] was “inactive” throughout.
Consider `CC1CN(S(=O)(=O)c2cccc3cnccc23)CCN1` (centres undefined), for which the Potency entry in assay [1] and in [2] was “inactive” each time.
Consider `Nc1nc(OCC2CCCCC2)c2[nH]cnc2n1`, for which the Potency entry in [1] and in assay [2] was “inactive” throughout.
As for `Nc1nc2c(ncn2[C@@H]2O[C@H](CO)[C@@H](O)[C@@H]2O)c(=O)[nH]1`, the Potency entry in [1] and in assay [2] was “inactive” in each case.
For the molecule `CN=c1nc(-c2ccccc2)n(-c2ccccc2)s1`, the Potency in assay [1] was 0.316 µM (active). Besides, the Potency result in [2] was “inactive”.
As for `CO[C@H]1O[C@@H]2O[C@]3(C)CC[C@@H]4[C@@H](C)CC[C@H]([C@H]1C)[C@]24OO3`, the Potency entry in assay [1] and in assay [2] was “inactive” throughout.
Consider `CC(C)(C)c1ccc(S(=O)(=O)/C=C/C#N)cc1`, for which the Potency in assay [1] is 4.47 µM (active). For the same molecule, in assay [2], the Potency result was “inactive”.
With `NO`, the Potency result in [1] and in assay [2] was “inactive” in each case.
Take `CC(C)NC[C@@H](O)c1ccc(O)c(O)c1`: the Potency in assay [1] is 50.1 µM (active). For the same molecule, in [2], the Potency entry was “inactive”.
With `Oc1cc2c(cc1O)CN(C(=S)NCCc1ccc(Cl)cc1)CCC2`, the Potency in assay [1] is 20 µM (active); in assay [2], 23.8 µM (active); in assay [8], 13.1 µM (active). Besides, the outcome in assay [3], in [5], in [6] and in [7] was inactive. The Potency result in [4] was “inactive”.
Turning to `CCNC(=O)[C@H]1O[C@@H](n2cnc3c(N)nc(NCCc4ccc(CCC(=O)O)cc4)nc32)[C@H](O)C1O` (some centres undefined), the Potency entry in assay [1] and in [2] was “inactive” throughout.
On to `Cn1ncc(S(=O)(=O)Cc2ccccc2)c(Br)c1=O`, for which, in assay [1], the Potency was 44.7 µM (active). Further, the Potency entry in assay [2] is “inactive”.
Take `CC(=O)N[C@H](C(=O)O)C(C)(C)SN=O`: the Potency entry in assay [1] and in [2] was “inactive” throughout.
Turning to `CCC(CO)Nc1nc(NCc2ccccc2)c2ncn(C(C)C)c2n1` (centres undefined), the Potency result in [1] and in [2] was “inactive” in each case.
`N#C/C(=C\c1ccc(O)c(O)c1)C(=O)c1ccc(O)c(O)c1`: the Potency in assay [1] is 31.6 µM (active); in assay [2], 1.19 µM (active).
On to `CCCC(CCC)C(=O)OC1CC2CCC(C1)[N+]2(C)C` (centres undefined), for which the Potency entry in [1] and in assay [2] was “inactive” throughout.
Consider `Cn1c(=O)c(-c2c(Cl)cccc2Cl)cc2cnc(Nc3ccc(N4CCOCC4)cc3)nc21`, for which, in assay [1], the Potency is 56.2 µM (active). The Potency result in assay [2] was “inactive”.
As to `CC(C)c1cccc(C(C)C)c1N1C(=O)c2ccc(O)cc2C1=O`, the Potency entry in assay [1] and in [2] was “inactive” in each case.
For the molecule `Oc1cc(O)cc(/C=C/c2ccc(O)c(O)c2)c1`, the Potency in assay [1] was 35.5 µM (active); in assay [2], 23.8 µM (active).
`O=C(/C=C/c1ccc(O)cc1)c1ccc(O)cc1O`: the Potency in assay [1] was 44.7 µM (active). Also, in assay [2], the Potency entry was “inactive”.
Regarding `COCCOc1cc2ncnc(Cl)c2cc1OCCOC`, the Potency result in [1] and in assay [2] was “inactive” each time.
On to `C=C[C@H]1CN2CC[C@@H]1C[C@@H]2[C@@H](O)c1ccnc2ccc(OC)cc12`, for which the Potency in [1] was 56.2 µM (active); in [2] it was 26.7 µM (active).
For `O=C1NCc2c1c1c3ccccc3[nH]c1c1[nH]c3ccccc3c21`, the Potency in [1] is 79.4 µM (active); in assay [2] it was 23.8 µM (active).
As for `Oc1ccc(C2CNCc3sccc32)cc1O` (centres undefined), in assay [1], the Potency was 35.5 µM (active). In addition, the Potency entry in assay [2] was “inactive”.
Consider `O=Nc1ccc2oc(=O)ccc2c1`, for which, in assay [1], the Potency was 4.47 µM (active). Also, the Potency result in assay [2] is “inactive”.
For `COC1=C(OC)C(=O)c2ccccc2C1=O`, the Potency entry in assay [1] and in [2] was “inactive” throughout.
Turning to `O=C(c1cc(O)c(O)c([N+](=O)[O-])c1)c1ccccc1F`, the Potency in assay [1] was 56.2 µM (active); in [2], 2.99 µM (active); in [9], 17.5 µM (active); in assay [10], 112 µM (active); in assay [11], 0.398 µM (active). Moreover, the result in assay [3] and in [7] was inactive.
